Bioassay records as filed in PubChem.
In the library only some 0.8% were active in any assay of this set; here they are far more common.
TRPML1 agonist – agonists of human TRPML1 channel; AID 624414; actives 0.12% (n = 410,000); Q9GZU1; activation, % (no concentration beside the values); TRPML1-expressing cells, Ca2+ dye fluorescence, FDSS; in the data active means activation above about 50%; inconclusive means mostly about 30% to 49%
Target sequence (Q9GZU1 whole entry, looked up): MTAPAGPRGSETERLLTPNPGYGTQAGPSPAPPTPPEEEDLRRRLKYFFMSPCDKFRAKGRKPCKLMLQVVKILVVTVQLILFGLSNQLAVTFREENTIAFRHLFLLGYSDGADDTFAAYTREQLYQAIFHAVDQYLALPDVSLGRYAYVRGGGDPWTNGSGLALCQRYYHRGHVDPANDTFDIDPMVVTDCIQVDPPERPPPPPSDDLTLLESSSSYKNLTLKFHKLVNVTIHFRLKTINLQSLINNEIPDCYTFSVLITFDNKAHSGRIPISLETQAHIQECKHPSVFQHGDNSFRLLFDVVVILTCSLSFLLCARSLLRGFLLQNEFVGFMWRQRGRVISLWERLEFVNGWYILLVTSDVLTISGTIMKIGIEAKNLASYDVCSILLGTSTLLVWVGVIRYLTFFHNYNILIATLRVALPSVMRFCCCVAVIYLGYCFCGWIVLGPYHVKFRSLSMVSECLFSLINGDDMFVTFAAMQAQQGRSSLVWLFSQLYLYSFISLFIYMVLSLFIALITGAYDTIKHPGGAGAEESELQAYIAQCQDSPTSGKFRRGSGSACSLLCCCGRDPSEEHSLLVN
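Kinetic FDSS Ca2+ read in Tet-induced TRPML1-DL cells (ABD Ca8 dye plus quencher, 45-90 min RT loading): baseline, then compound, then 110 s agonist window; EC80 agonist 54-4 at 4uM final added afterwards for a 110 s antagonist window.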
TRPML1 blocker – inhibitors of human TRPML1 channel | Q9GZU1 | TRPML1-inducible cells, Ca2+ dye fluorescence, FDSS; hits give low values; inhibition of EC80 agonist-evoked calcium signal | activity change, negative = inhibition, % (concentration not given with the values) | actives 0.02% (n = 390,000) | AID 624415; in the data active means activity change below about -50%; inconclusive means between about -30% and that limit;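 further: stimulus is agonist 54-4 at its EC80 concentration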
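TRPML1-DL cells, Tet-induced overnight (~16 h, 37 °C) at 1,500 cells/well, were loaded with Ca8 no-wash dye plus quencher for 45-90 min at room temperature. Compounds were pinned during FDSS kinetic reading; agonist 54-4 at EC80 (4 uM final) then added.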
Glioma ERSR ind – induces the endoplasmic reticulum stress response in human glioma cells; Potency, µM, usual class: activators; AID 602332; actives 0.02% (n = 420,000); U87-MG GRP78 promoter luciferase reporter, 16 h; further: series mostly up to about 76 µM; nearly all actives have a fitted effect of over 35% in size
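ERSR induction read as luciferase luminescence (Bright-Glo, 10 min at room temperature) in stably transfected human U87-MG glioma cells exposed to compounds for 16 h, using GRP78 as sensor.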
TRHR enhancer-1 – TRH receptor (human) allosteric enhancement; TRHR cells, fluo-8 calcium fluorescence, EC20 TRH enhancement; enhancement, % at 2 µM; actives 0.66% (n = 360,000); AID 493056; in the data active means enhancement above about 30%
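TRHR-expressing cells loaded with fluo-8 calcium dye were read kinetically (ex 480/em 530) during compound addition, then stimulated with an EC20 of TRH (10 nM final). Enhancement of the Gq-mediated intracellular calcium response was scored.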
TRHR agonist-1 – TRH receptor (human) agonism | P34981 | TRHR cells, calcium flux fluo-8, FDSS agonist mode | activation, % at 2 µM | actives 0.18% (n = 360,000) | AID 493084; in the data active means activation above about 30%
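Steps: seed TRHR cells overnight; add fluo-8 no-wash Ca dye, RT 30 min–1.5 h; record 10 s baseline; pin-transfer compounds; monitor fluorescence 1 cycle/s for the agonist window. Calcium increases flag candidate agonists.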
TRHR enhancer-2 – confirmation of human TRH receptor allosteric enhancers; shares compounds with TRHR enhancer-1; TRH receptor cell assay, enhancer confirmation qHTS; activity change, negative = inhibition, % at 46.1 µM; 970 tested, under 10 active;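 further: compound effect scored on response to added TRH at EC20 of 10 nM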
TRHR agonist-2 – human TRH receptor agonism confirmation. shares compounds with TRHR enhancer-1. AID 493078. Potency, µM (titrated, usually from 46.1 µM), most hits filed as activators. TRHR-expressing cells, agonist activation read-out. actives 8% (n = 970); further: nearly all actives have a fitted effect of over 75% in size
A number is an active result; i = inactive; ? = inconclusive; nt = no result given. Unless noted, the call rests on the fitted dose curve; in most records, active means well fitted curve in the direction sought with a large enough effect; inconclusive means small, poorly fitted or top-dose-only effect, or another doubt; inactive means no such curve, though single readings can be large; an effect the other way counts as inactive or inconclusive.

SMILES | TRPML1 agonist | TRPML1 blocker | Glioma ERSR ind | TRHR enhancer-1 | TRHR agonist-1 | TRHR enhancer-2 | TRHR agonist-2
CCCCCCCCCCCCOC(=O)N1CCN(/[N+]([O-])=N/Oc2ccc([N+](=O)[O-])cc2[N+](C)=O)CC1 | i | i | i | nt | nt | nt | nt
CC(C)c1c(C(=O)NCc2ccncc2)cnn1-c1nccc(-c2cccs2)n1 | nt | nt | i | nt | nt | nt | nt
CCC(=O)NC1=C(NC(C)c2ccccc2)C(=O)c2ccccc2C1=O (configuration not stated) | i | i | i | 50.3 | i | i | i
O=C([C@@H]1C[C@@H](Sc2nc3ccccc3[nH]2)CN1Cc1c(F)cccc1F)N1CCOCC1 | nt | nt | i | nt | nt | nt | nt
O=C1CC(Nc2ccc(N3CCOCC3)cc2)C(=O)N1c1cccc(C(F)(F)F)c1 (configuration not stated) | i | i | i | 45.8 | i | i | i
CCCCn1nnnc1SCC(=O)NNC(=O)C1CCCCC1 | i | i | i | 41.6 | i | i | i
COc1cc(CN2CCC3(CCC(CNC(=O)c4ccco4)O3)CC2)cc(OC)c1 (configuration not stated) | nt | nt | i | nt | nt | nt | nt
O=C1c2ccccc2C(O)N1c1ccccc1 (configuration not stated) | i | i | i | i | 30.7 | i | i
O=C(Nn1cnnc1)c1cccc(S(=O)(=O)N2CCOCC2)c1 | i | i | i | i | 102.1 | i | i
O=C(C1=NN(c2ccccc2)C2C(=O)N(c3ccccc3)C(=O)C12)c1ccccc1 (configuration not stated) | i | i | i | i | 33.0 | ? | 18.4µM
O=C(NC1CC1)C1=NOC(CNc2ncc(C(F)(F)F)cc2Cl)C1 (configuration not stated) | i | i | i | 46 | i | i | i
O=C(CNC(=O)c1ccco1)Nc1ccc(OC(F)F)cc1 | i | i | ? | 50.5 | i | i | i
CCCn1c(SCC(=O)N2CCCCC2)nnc1C(C)C | i | i | i | i | 32 | i | i
Cc1nc(C)c(C(=O)NCc2nc(-c3cccc(NC(=O)c4ccccn4)c3)oc2C)s1 | nt | nt | i | nt | nt | nt | nt
CC(=O)Nc1nc2n(n1)C(c1ccccc1)C=C(c1ccccc1)N2 (configuration not stated) | i | i | i | i | 39 | i | ?
C#CCN(Cc1nc(N2CCOCC2)c2ccc(Cl)cc2n1)Cc1ccco1 | nt | nt | i | nt | nt | nt | nt
Cc1ccc(NC(=O)c2ccc3c(=O)n4c(nc3c2)CCCCC4)cc1F | i | i | i | i | i | nt | nt
Cc1c(NC(=S)NC(=O)c2cccc3ccccc23)cccc1C(=O)O | i | i | i | 65 | i | i | i
Cc1cccc(-n2c(O)c(/C=N/NC(=O)c3ccccc3Cl)c3ccccc3c2=O)n1 | i | i | i | i | i | nt | nt
COc1ccccc1CNC(=O)C/C(C)=N/NC(=O)Cc1ccccc1 | i | i | i | 41.0 | i | i | i
COc1cccc(N2C(=O)CC(Nc3ccc(N4CCOCC4)cc3)C2=O)c1 (configuration not stated) | i | i | i | i | i | nt | nt
CN1CCN(S(=O)(=O)c2cccc(C(=O)Oc3ccc(C(C)(C)C)cc3)c2)CC1 | i | i | i | 50 | i | i | i
Cc1cc(C)c(OCC(=O)Nc2ccc(S(=O)(=O)N3CCOCC3)cc2)c(C)c1 | i | i | i | 41 | i | i | i
Cc1ccc2cc(COC(=O)C3CCCO3)c(=O)[nH]c2c1 (configuration not stated) | i | ? | i | 45 | i | i | i
COc1ccc(N(CC(=O)Nc2cccc(C(C)=O)c2)S(C)(=O)=O)cc1OC | i | i | i | 52.8 | i | i | i
SMILES | TRPML1 agonist | TRPML1 blocker | Glioma ERSR ind | TRHR enhancer-1 | TRHR agonist-1 | TRHR enhancer-2 | TRHR agonist-2
CSc1ncccc1C(=O)NCC1Cc2cc(F)cc(-c3cncnc3)c2O1 (configuration not stated) | nt | nt | i | nt | nt | nt | nt
COc1cc(=O)n2c(c1C(=O)NCc1ccc3c(c1)OCO3)CCN(C(=O)c1ccc(C)cc1)CC2 | nt | nt | i | nt | nt | nt | nt
COc1ccc(N2CCN(CC(=O)N3c4ccccc4CC3C)CC2)cc1 (configuration not stated) | i | i | i | 41 | i | ? | i
CCCCN1C(=O)/C(=C/C=C2/CC(C)(C)CN2C)SC1=S | 53 | i | i | i | 39 | i | 9.2µM
Cc1ccc2cc(CN(CC(C)C)C(=O)C3CCCO3)c(=O)[nH]c2c1 (configuration not stated) | i | i | i | i | i | nt | nt
Cc1ncc2c(c1CNC(=O)c1ccc3c(c1)OCO3)CCN(C(=O)c1cc3ccccc3n1C)C2 | nt | nt | i | nt | nt | nt | nt
CC(CCOS(N)(=O)=O)c1ccccc1 (configuration not stated) | i | i | i | i | i | nt | nt
Cc1ccc(S(=O)(=O)NC(C)c2ccccc2)cc1[N+](=O)[O-] (configuration not stated) | i | i | i | 58.0 | i | i | i
COc1ccc(Cn2c(O)c(/C=N/NC(=O)c3cccnc3)c3ccccc3c2=O)cc1 | i | i | i | i | 57 | i | 21µM
OC(C1=C/C(=C\c2ccncc2)c2ccccc21)c1ccncc1 (configuration not stated) | i | nt | i | nt | nt | nt | nt
CN1CCS/C1=C\C=C1/SC(=S)N(CC(=O)O)C1=O | i | i | i | i | i | i | 20.6µM
COc1cc(-c2cc(C)c3c(OC)ccc(OC)c3n2)cc2c1OCCN(Cc1cn(C)nc1C)C2 | nt | nt | i | nt | nt | nt | nt
COc1ccc(CCNC(=O)c2cnn(-c3nccc(-c4ccco4)n3)c2C)cc1 | nt | nt | i | nt | nt | nt | nt
O=C(c1ccc(F)c(F)c1)N1CCOc2ccc(CN3CCN(CCO)CC3)cc2C1 | nt | nt | i | nt | nt | nt | nt
CC1(C)Oc2ccc(C(=O)NC3CCCCC3)cc2N(CC#N)C1=O | i | i | i | 46.4 | i | i | i
COCc1ccc(CN2Cc3cc(Cl)ccc3OC(C)C2)o1 (configuration not stated) | nt | nt | i | nt | nt | nt | nt
N=C1/C(=C\c2coc3ccc(O)cc3c2=O)C(=O)N=C2SC=CN12 | ? | i | i | i | 59 | i | 9.2µM
CN1C(=O)/C(=C/c2coc3ccc(O)cc3c2=O)SC1=S | i | i | i | i | i | nt | nt
COc1ccc(CCNC[C@H](O)COc2cccc(C)c2)cc1OC | nt | nt | i | nt | nt | nt | nt
CCc1nc2cc(C(=O)NC3CCOC(C)(C)C3)cc(NC(=O)c3ccccc3OC)c2n1C (configuration not stated) | nt | nt | i | nt | nt | nt | nt
COc1ccccc1-c1cc2c(c(OC)c1)OCCN(CCC(C)c1ccc(C)o1)C2 (configuration not stated) | nt | nt | i | nt | nt | nt | nt
Cc1cc(-c2nn(-c3ccccc3F)cc2CNCCc2cnc[nH]2)c(C)s1 | i | i | i | 51 | i | i | i
COc1cccc(C2CC(c3ccc(NS(C)(=O)=O)cc3)=NN2C(=O)c2ccccc2)c1OC (configuration not stated) | i | i | i | 50 | i | i | i
